Values joined by “and” are separate entries in the source; they are usually repeats but may differ in a detail not shown here. Identical values can stand only once. This is part of a sample that, as a whole, favours compounds with a hit. Of some 79,000 tested, about 15% had one in any assay. Values without a mark were called inactive. Active and inactive are the calls of the source. Rule as the data show it: active = growth inhibition above about 70%; inactive = the rest.
Assay: NCI Yeast Anticancer Drug Screen. Data for the sgs1 mgt1 strain (AID 161);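 also: 0% = growth of cultures given vehicle only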
Conditions: S. cerevisiae sgs1 mgt1 strain, at 50.0 µM (retest, dose inferred, filed as 5.0), active compounds read high
Method in brief: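 This yeast growth screen uses a strain with defined DNA-repair lesions; compound-treated growth is compared with vehicle-treated growth.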
In the case of `CN(C)c1ccc(C2CC(C)(O)Oc3cc4c(cc32)OCO4)cc1` (stereo unspecified), the growth inhibition is reported as 83% (active). In the case of `O=P(NC1CCCCC1)(OCc1ccccc1)OCc1ccccc1`, the growth inhibition is reported as 7%. In the case of `COc1oc(C(=O)NC2CCCCC2)c(-c2ccc(Cl)cc2)c1S(=O)(=O)c1ccccc1`, the growth inhibition is reported as 88% (active). In the case of `C[Si](C)(C)/C=C/CCNC(C#N)c1ccccc1` (stereo unspecified), the growth inhibition is reported as 97% (active). In the case of `CCOc1ccc(NC(=O)C2=C(C)NC(C)=C(C(=O)Nc3ccc(OCC)cc3)C2c2cccc([N+](=O)[O-])c2)cc1`, the growth inhibition is reported as 29%. With `CN(C)CCOC1(Cc2ccc(F)cc2)CCC(C(C)(C)C)CC1` (stereo unspecified) the growth inhibition was 75% (active) and 83% (active). Compound `CC1(C)CC(=O)C(/C=N/c2nc(-c3ccccc3)cs2)=C(O)C1` has a growth inhibition of 38%. With `CC(=O)Nc1ccc2c(c1)Cc1cc(N=C3C=CC(=O)O3)ccc1-2` the growth inhibition was 99% (active). In the case of `O=C1C=C(Cl)C(=O)C(c2ccc(Cl)cc2)=C1`, the growth inhibition is reported as 95% (active). With `CNCCCNc1c2ccccc2nc2cccc([N+](=O)[O-])c12` the growth inhibition was 96% (active). In the case of `CCCCCCCCCCCC(O)S(=O)(=O)O` (stereo unspecified), the growth inhibition is reported as 17%. With `CC(C)OC(=O)c1ccc(CCc2cc(O)c(Br)cc2O)cc1` the growth inhibition was 98% (active). In the case of `CCc1cc(O)c(Cl)c(C)c1Cl`, the growth inhibition is reported as 33%. With `C(=Nc1ccc(-c2cc(-c3ccccc3)nc3ccc4ccccc4c23)cc1)c1ccccc1` the growth inhibition was 92% (active). Compound `CSc1nc(C)c(CCOC(C)=O)c(N=P(c2ccccc2)(c2ccccc2)c2ccccc2)n1` has a growth inhibition of 22%. For `CS(=O)(=O)SCc1ccc([N+](=O)[O-])cc1`, the growth inhibition was 95% (active).
